Source: PubChem BioAssay (NCI)
About 83,000 compounds went through this panel and 20% of them were active in at least one assay; those are over-represented in the sample as a whole.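 For each line, cells grew in 96-well plates with the test compound present at a single concentration for 48 hours.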 Unmarked numbers belong to inactive results. Active and inactive are the calls of the source. The calls were made as follows: active = growth percent below 10; inactive = the rest.

Legend:
Test in all cases: NCI-60 one-dose screen, 48 h (100 = growth as untreated, 0 = no growth, -100 = all killed)
NCI-H226 lung = details: 10 µM
NCI-H322M lung = details: 10 µM
HOP-62 NSCLC = details: 10 µM
A549/ATCC NSCLC = details: 10 µM
786-0 renal = details: 10 µM
COLO 205 colon = details: 10 µM
DU-145 prostate = details: 10 µM
SF-268 CNS = details: 10 µM
SF-295 CNS = details: 10 µM
SF-539 CNS = details: 10 µM
HCT-15 colon = details: 10 µM
SNB-75 CNS = details: 10 µM
SNB-19 CNS = details: 10 µM
U251 CNS = details: 10 µM
PC-3 prostate = details: 10 µM
EKVX NSCLC = details: 10 µM
UO-31 renal = details: 10 µM
ACHN renal = details: 10 µM
HL-60(TB) leukemia = details: 10 µM unless noted
CCRF-CEM leukemia = details: 10 µM

CC(=O)O[C@@H]1[C@@H]2O[C@H]2[C@@](C)(O)C(=O)[C@@H](C)C/C=C/[C@H]2[C@@H]3O[C@]3(C)[C@@H](C)C3[C@H](Cc4ccccc4)NC(=O)[C@@]312 (stereo not given in full)
growth (NCI-H226 lung): 65.7%
growth (NCI-H322M lung): 92.5%
growth (HOP-62 NSCLC): 5.72% (active)
growth (A549/ATCC NSCLC): 25.1%
growth (786-0 renal): 24.3%
growth (COLO 205 colon): 38.8%
growth (DU-145 prostate): 50.2%
growth (SF-268 CNS): 26.5%
growth (SF-295 CNS): 65.4%
growth (SF-539 CNS): 51.5%
growth (HCT-15 colon): 54.1%
growth (SNB-75 CNS): -12.9% (active)
growth (SNB-19 CNS): 55.1%
growth (U251 CNS): 43.1%
growth (PC-3 prostate): 72.3%
growth (EKVX NSCLC): 39.1%
growth (UO-31 renal): 24.8%
growth (ACHN renal): 40.4%
growth (HL-60(TB) leukemia): 58.2%
growth (CCRF-CEM leukemia): 44.2%

CC1=C[C@H]2O[C@@H]3C[C@H]4OC(=O)/C=C\C=C\[C@H]([C@@H](C)O)OCC[C@@H](C)[C@H](O)C(=O)OC[C@@]2(CC1)[C@]4(C)[C@]31CO1
growth (NCI-H226 lung): -50.5% (active)
growth (NCI-H322M lung): -19.5% (active)
growth (HOP-62 NSCLC): -34.5% (active)
growth (A549/ATCC NSCLC): -21.1% (active)
growth (786-0 renal): -43.3% (active)
growth (COLO 205 colon): -57.8% (active)
growth (DU-145 prostate): -18.4% (active)
growth (SF-268 CNS): -0.597% (active)
growth (SF-295 CNS): -38.8% (active)
growth (SF-539 CNS): -36.5% (active)
growth (HCT-15 colon): -7.55% (active)
growth (SNB-75 CNS): -48.3% (active)
growth (SNB-19 CNS): -14.3% (active)
growth (U251 CNS): -20.4% (active)
growth (PC-3 prostate): -22.9% (active)
growth (EKVX NSCLC): -28.5% (active)
growth (UO-31 renal): -33.6% (active)
growth (ACHN renal): -13.6% (active)
growth (HL-60(TB) leukemia): -50.3% (active)
growth (CCRF-CEM leukemia): -7.82% (active)

COc1cccc2c1cc([N+](=O)[O-])c1c(C(=O)O)cc3c(c12)OCO3
growth (NCI-H226 lung): 104%
growth (NCI-H322M lung): 115%
growth (HOP-62 NSCLC): 113%
growth (A549/ATCC NSCLC): 100%
growth (786-0 renal): 109%
growth (COLO 205 colon): 18.1%
growth (DU-145 prostate): 112%
growth (SF-268 CNS): 108%
growth (SF-295 CNS): 101%
growth (SF-539 CNS): 106%
growth (HCT-15 colon): 99.9%
growth (SNB-75 CNS): 96.2%
growth (SNB-19 CNS): 102%
growth (U251 CNS): 103%
growth (PC-3 prostate): 95.6%
growth (EKVX NSCLC): 97%
growth (UO-31 renal): 85.1%
growth (ACHN renal): 101%
growth (HL-60(TB) leukemia): 105%
growth (CCRF-CEM leukemia): 96.6%
